According to the supplement of paper PMC11417369:
± gives the standard deviation of the averaged measurements. Whole data set: some 25,000 sequences, median “ln(normalized median fluorescence intensity)” near 8.6, cut for the highest 2% near 10. The sample as a whole holds a higher share of the highest values than the screen did.

What follows are sequences tested on PfAP2-EXP AP2 domain (GST-tagged) (assay: gcPBM binding intensity (ln(normalized median fluorescence intensity)); higher = stronger DNA binding).
In short: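 An Agilent 4 × 180k array of primer-extended double-stranded 36-bp intergenic genomic probes, with negative controls, was incubated for 1 h with GST-tagged P. falciparum DNA-binding domains expressed in E. coli. Alexa488 anti-GST antibody detected bound protein, scanned at 488 nm. Binding intensity is the highest Masliner-normalised natural-log median intensity across replicate spots of either probe orientation.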

Row | Sequence | gcPBM binding intensity (ln)
1 | AAAAAATAAATAAACATAAATAAATAAATAAATATA [XGTACX_negctrl_site340] | 8.49 ± 0.33
2 | TTTTTTTTTTTTGATGCACACACCTGAACGAGTTAA [CACACA_site317] | 8.62 ± 0.32
3 | GAGGTCTTTTTTAATGTGCACATATATATATATATA | 10.3 ± 0.25
4 | ATTATTAAAAAGATGTAAATAAATGAATATATGCTT [CACACA_negctrl_site539] | 8.47 ± 0.39
5 | AGGTAGTTCTGTATCACACACATATATATATATATA [CACACA_site2214] | 10.3 ± 0.47
6 | CCATAAAAAGGATACACACACACACCCACATATATA [CACACA_site903] | 8.71 ± 0.45
7 | TCACACATATATTCATGTACATATTAATATTTCCAT [XGTACX_site5387] | 8.85 ± 0.44
8 | TGCAAATTTAACAAAAAAAAAAAAAAAAAAAAAAAA [GTGCAC_negctrl_site64] | 7.88 ± 0.45
9 | TAAAATATAATAAAATGTACACGCATGCAATAGAAT [XGTACX_site7434] | 9.99 ± 0.47
10 | ATGGGACATATATATACACACATATATATATATATA [CACACA_site1202] | 10 ± 0.21
11 | AAAAAAATATATATTACACACATATATACCTATATA [CACACA_site5688] | 8.18 ± 0.47
12 | TTAATATAGATATAACCACACACATACATCTAATTC [CACACA_site8519] | 8.65 ± 0.46
13 | AGGGGAAATAAAATATAAATTATCATATATATATAT [XGTACX_negctrl_site366] | 9.94 ± 0.21
14 | ATATTTTAATTATAAAGTACATAAAAATATATAAAC [XGTACX_site6705] | 8.58 ± 0.3
15 | AATTATCAAAGTCTATACATACATACATACATACAT [GTGCAC_negctrl_site243] | 8.95 ± 0.23
16 | TATGTATTTTTTAAGTGTACCTATATATATATATAT [XGTACX_site7934] | 10.2 ± 0.3
17 | TAAACATAATAATATACACACATATATTGATATATA [CACACA_site2144] | 8.18 ± 0.43
18 | CATAAAATTGTGAAGTGTACATATTTTTAAATATAA [XGTACX_site8986] | 8.63 ± 0.28
19 | ATATTTATAACTTGGTGTACTTTGAAAAAAAAAAAA [XGTACX_site5194] | 8.38 ± 0.26

Row | Sequence | gcPBM binding intensity (ln)
20 | CCATAAAAAGGATACACACACACACGCACATATATA [CACACA_site6550] | 8.73 ± 0.5
21 | TTTCTAGTTACAAGAGTGCATAATATATAAAAATAA [GTGCAC_site9874] | 8.85
22 | GATGCTAAAATTTATACACACAAAAAAAAAAAATTC [CACACA_site3284] | 8.47 ± 0.46
23 | CTTAAATCTACTATTTGTACATATTTTATTATTAAA [XGTACX_site6151] | 8.58 ± 0.37
24 | GCATAACCTTTATATTGTACATATACCTTTATTGTT [XGTACX_site6046] | 9.16 ± 0.45
25 | AAAAAAAAAAAATACGTGCACTATGATATATTATAT | 8.95 ± 0.092
26 | GGAAAAAATATATGCACACCCCCCAAAAAAAAAAAA [CACACA_site2222] | 10.95 ± 0.099
27 | TTTTTTGCTAAAAAGAGTACTAATAAAAAATTTATT [XGTACX_site5235] | 8.34 ± 0.34
28 | TATATATAAAGGTGTACACATATATATATATCTGTA [CACACA_site5311] | 8.45 ± 0.17
29 | ATATTAATTCGTTTTGTACACACATAATGAATAATT [CACACA_site8701] | 8.43 ± 0.24
30 | ATATGATAAATTATATGTACTTAAAATATATTATAA [XGTACX_site5904] | 8.26 ± 0.18
31 | TCTTTCTTATATTTATATAATTATATTTATTTTATA [GTGCAC_negctrl_site300] | 8.74 ± 0.38
32 | AATCAAAACATTAAAAAGAAAAAATATATATATATA [CACACA_negctrl_site366] | 10.2 ± 0.26
33 | TATTCATGCATATACACACACATATATTTATATTTT [CACACA_site7786] | 8.77 ± 0.35
34 | AAAAAAAAAAAAAACACACATACATACATACATATA [CACACA_site4121] | 8.55 ± 0.16
35 | TATTATTGTTGTTCATGTACACACTATAATAAAAGC [XGTACX_site8957] | 8.64 ± 0.4
36 | TACAAATATATATGCACACACATATATGTATATGTG [CACACA_site3075] | 8.65 ± 0.26
37 | TGTGCTATATTCATATGTACATATAATTATTATATA [XGTACX_site3549] | 8.86 ± 0.028
38 | ATATATATATATATATGTACTTATTTATTTTATATA [XGTACX_site8810] | 10.2 ± 0.24

Row | Sequence | gcPBM binding intensity (ln)
39 | AAAAAAAAAAATATCACACACACATAAATATAAACA [CACACA_site7138] | 8.6 ± 0.61
40 | ATCATGTTATATACATGTACATATATATATATATAA [XGTACX_site609] | 8.51 ± 0.4
41 | CACCCACACCAACACACACACATATATATATATATA [CACACA_site362] | 10.4 ± 0.2
42 | TCCTACATATTATAGTGTACATTTTCATGTTCATAT [XGTACX_site4308] | 8.62 ± 0.39
43 | GCATATATCAAATATCGTACATTTTTTAAATTAAAA [XGTACX_site3994] | 8.42 ± 0.47
44 | ATATATATATATAATGCACACATTATGAATTATGTA [CACACA_site3384] | 9.98 ± 0.26
45 | TAGAAATATATTTATTGTACATTGTATATATTATAT [XGTACX_site7584] | 8.35 ± 0.48
46 | TAACATAGCAATGTTTCACACACAAGAAAAAATACA [CACACA_site8747] | 8.84 ± 0.45
47 | GGAAAAACCATTCGCACACACACATAATATATAATA [CACACA_site1424] | 8.66 ± 0.47
48 | TTCTTTGTTTTTTTTTTTTTTTTAAAAGATAATATT [XGTACX_negctrl_site381] | 8.43 ± 0.25
49 | GGATTCAAAAAAAAAAATAAAAGTAAATAATAAATA [TGCATGCA_negctrl_site348] | 8.27 ± 0.42
50 | TTTTAAACAGGACACACACACATATATATATATATA [CACACA_site4664] | 10.1 ± 0.42
51 | CCCCCCCACGGACACACACACATACATACCACATAT [CACACA_site5303] | 10.3 ± 0.19
52 | AAATAATAAATTATAACACACATATATATATATATA [CACACA_site4045] | 10 ± 0.47
53 | TAACTAAGGAATAATACACACAGAAATATAGATTTA [CACACA_site6293] | 8.41 ± 0.42
54 | AAATTTATAAATTAAAGTACATATTTCTTGAATATT [XGTACX_site859] | 8.34 ± 0.48
55 | TATACTTTATATATTTTGTATATATATTTTTTTTAT [TGCATGCA_negctrl_site530] | 8.43 ± 0.31
56 | ATATATATATATATATGTACATACAATTATATTCTC [XGTACX_site1133] | 10.2 ± 0.29
57 | ATAAATATAAATATATGTACATATATATATATATAT [XGTACX_site7433] | 10.2 ± 0.15
